“And” between values parts separate entries of the source, which are not always exact repeats. Equal values may be shown once. Hit rate of the full screen: of about 5,500 compounds, about 2,000 (36%) were called active. About 18% were inconclusive and are not listed. No stated cut-off is given here; in the data, active means normalized growth mostly below about 0.91 (no sharp cut-off); inconclusive means no clear call, values can overlap the other calls; inactive means mostly above about 0.92. The list shows a part of the results.
Test: chemical genetic growth profiling, strain panel (AID 1159580);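 further: tested at 20 µM; growth read once vehicle control cultures reached saturation at 30 °C; 1 = growth at the plate median or of vehicle wells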
Conditions: S. cerevisiae deletion strains, growth OD

Measured: normalized growth

Nc1ccccc1C(=O)CC(N)C(=O)O (stereo not drawn)
inactive: locus YAL021C, strain ccr4, stronger effect = lower value 1.01 | locus YAL026C, strain drs2, stronger effect = lower value 1.01 | locus YAL030W, strain snc1, stronger effect = lower value 0.992 | locus YBL061C, strain skt5, stronger effect = lower value 1 | locus YBR009C, strain hhf1, stronger effect = lower value 1.01 | locus YBR021W, strain FUR4, stronger effect = lower value 1.06 | locus YBR023C, strain chs3, stronger effect = lower value 1 | locus YBR171W, strain sec66, stronger effect = lower value 0.99 | locus YBR229C, strain ROT2, stronger effect = lower value 1.01 | locus YBR231C, strain swc5, stronger effect = lower value 0.97 | locus YBR279W, strain paf1, stronger effect = lower value 1.01 | locus YCL011C, strain gbp2, stronger effect = lower value 1.01 | locus YCL016C, strain dcc1, stronger effect = lower value 1 | locus YCL029C, strain bik1, stronger effect = lower value 0.968 | locus YCL069W, strain vba3, stronger effect = lower value 1.01 | locus YCR088W, strain abp1, stronger effect = lower value 0.989 | locus YDL005C, strain med2, stronger effect = lower value 0.989 | locus YDL035C, strain GPR1, stronger effect = lower value 1.01 | locus YDL040C, strain nat1, stronger effect = lower value 0.989 | locus YDL074C, strain BRE1, stronger effect = lower value 0.968 | locus YDL101C, strain DUN1, stronger effect = lower value 0.995 | locus YDL134C, strain PPH21, stronger effect = lower value 1.07 | locus YDL185W, strain tfp1, stronger effect = lower value 0.947 | locus YDL192W, strain arf1, stronger effect = lower value 0.984 | locus YDR001C, strain nth1, stronger effect = lower value 0.99 | locus YDR069C, strain doa4, stronger effect = lower value 0.984 | locus YDR101C, strain arx1, stronger effect = lower value 0.956 | locus YDR137W, strain rgp1, stronger effect = lower value 0.998 | locus YDR150W, strain NUM1, stronger effect = lower value 0.997 | locus YDR159W, strain sac3, stronger effect = lower value 0.981 | locus YDR162C, strain NBP2, stronger effect = lower value 1.01 | locus YDR195W, strain ref2 0.94 | locus YDR297W, strain sur2, stronger effect = lower value 0.994 | locus YDR318W, strain mcm21, stronger effect = lower value 1.01 | locus YDR334W, strain swr1, stronger effect = lower value 0.99 | locus YDR335W, strain msn5, stronger effect = lower value 1 | locus YDR388W, stronger effect = lower value 0.994 | locus YDR392W, strain spt3, stronger effect = lower value 0.907 | locus YDR502C, strain sam2, stronger effect = lower value 1 | locus YEL003W, strain gim4, stronger effect = lower value 1.01 | locus YEL037C, strain rad23, stronger effect = lower value 1 | locus YEL061C, strain CIN8 (second series), stronger effect = lower value 0.992 | locus YEL061C, strain CIN8, stronger effect = lower value 1 | locus YER015W, strain faa2, stronger effect = lower value 1.01 | locus YER016W, strain bim1, stronger effect = lower value 0.996 | locus YER110C, stronger effect = lower value 0.975 | locus YER111C, strain swi4, stronger effect = lower value 0.998 | locus YER155C, strain BEM2 (second series), stronger effect = lower value 0.939 | locus YER155C, strain BEM2, stronger effect = lower value 0.997 | locus YER167W, strain BCK2, stronger effect = lower value 1.01 | locus YFR010W, strain ubp6, stronger effect = lower value 1.01 | locus YGL078C, strain dbp3, stronger effect = lower value 0.989 | locus YGL086W, strain mad1, stronger effect = lower value 0.954 | locus YGL167C, strain pmr1, stronger effect = lower value 0.997 | locus YGL173C, strain kem1, stronger effect = lower value 1 | locus YGL227W, strain vid30, stronger effect = lower value 0.996 | locus YGL240W, strain doc1, stronger effect = lower value 0.941 | locus YGL248W, strain PDE1, stronger effect = lower value 1.01 | locus YGL253W, strain hxk2, stronger effect = lower value 1.03 | locus YGR078C, strain PAC10, stronger effect = lower value 0.998 | locus YGR135W, strain pre9, stronger effect = lower value 1 | locus YGR229C, strain SMI1, stronger effect = lower value 1.01 | locus YGR252W, strain gcn5, stronger effect = lower value 1.17 | locus YHR013C, strain ard1, stronger effect = lower value 0.998 | locus YHR027C, strain rpn1, stronger effect = lower value 0.984 | locus YHR030C, strain SLT2, stronger effect = lower value 0.989 and 1.03 | locus YHR079C, strain IRE1 (second series), stronger effect = lower value 0.992 | locus YHR079C, strain IRE1, stronger effect = lower value 1.05 | locus YHR094C, strain hxt1, stronger effect = lower value 0.995 | locus YHR129C, strain ARP1, stronger effect = lower value 1.01 | locus YHR142W, strain chs7, stronger effect = lower value 0.995 | locus YHR200W, strain rpn10, stronger effect = lower value 0.995 | locus YIL066C, strain RNR3, stronger effect = lower value 1 | locus YIL073C, strain SPO22, stronger effect = lower value 0.986 | locus YIL125W, strain kgd1, stronger effect = lower value 0.993 | locus YIR030C, strain dcg1, stronger effect = lower value 0.997 | locus YJL092W, strain hpr5, stronger effect = lower value 1.01 | locus YJL095W, strain BCK1 (second series), stronger effect = lower value 0.993 | locus YJL095W, strain BCK1, stronger effect = lower value 0.998 and 1.02 | locus YJL115W, strain asf1, stronger effect = lower value 0.985 | locus YJL129C, strain trk1, stronger effect = lower value 1.03 | locus YJL134W, strain LCB3, stronger effect = lower value 0.991 | locus YJL154C, strain vps35, stronger effect = lower value 0.991 | locus YJL164C, strain tpk1, stronger effect = lower value 1.03 | locus YJL166W, strain qcr8, stronger effect = lower value 0.991 | locus YJL168C, strain set2, stronger effect = lower value 0.985 | locus YJL187C, strain SWE1 (second series), stronger effect = lower value 0.992 | locus YJL187C, strain SWE1, stronger effect = lower value 1.02 | locus YJR043C, strain POL32, stronger effect = lower value 1.01 | locus YJR066W, strain TOR1, stronger effect = lower value 0.952 | locus YJR075W, strain HOC1, stronger effect = lower value 0.995 | locus YKL009W, strain mrt4, stronger effect = lower value 0.964 | locus YKL068W, stronger effect = lower value 0.975 | locus YKL085W, strain MDH1 (second series), stronger effect = lower value 0.983 | locus YKL085W, strain MDH1, stronger effect = lower value 0.983 | locus YKL160W, strain elf1, stronger effect = lower value 1.02 | locus YKL190W, strain CNB1, stronger effect = lower value 1.01 | locus YKR001C, strain vps1, stronger effect = lower value 0.959 | locus YKR026C, strain gcn3, stronger effect = lower value 0.992 | locus YKR091W, strain srl3, stronger effect = lower value 0.991 | locus YLL001W, strain dnm1, stronger effect = lower value 1 | locus YLL026W, stronger effect = lower value 0.994 | locus YLL041C, strain sdh2, stronger effect = lower value 0.998 | locus YLR027C, strain aat2, stronger effect = lower value 1.01 | locus YLR039C, strain RIC1, stronger effect = lower value 0.91 | locus YLR058C, strain SHM2, stronger effect = lower value 1.01 | locus YLR102C, strain apc9, stronger effect = lower value 0.984 | locus YLR113W, strain HOG1, stronger effect = lower value 1.02 | locus YLR221C, strain rsa3, stronger effect = lower value 0.987 | locus YLR258W, strain gsy2, stronger effect = lower value 1.01 | locus YLR262C, strain YPT6 (second series), stronger effect = lower value 1 | locus YLR262C, strain YPT6, stronger effect = lower value 0.896 | locus YLR268W, strain sec22, stronger effect = lower value 0.957 | locus YLR320W, strain mms22, stronger effect = lower value 0.983 | locus YLR330W, strain CHS5, stronger effect = lower value 0.989 | locus YLR342W, strain FKS1 (second series), stronger effect = lower value 1.02 | locus YLR342W, strain FKS1, stronger effect = lower value 0.992 | locus YLR357W, strain rsc2, stronger effect = lower value 0.984 | locus YLR370C, strain arc18, stronger effect = lower value 0.992 | locus YLR371W, strain rom2, stronger effect = lower value 0.984 | locus YLR384C, strain iki3, stronger effect = lower value 0.972 | locus YLR418C, strain cdc73, stronger effect = lower value 1.06 | locus YML016C, strain PPZ1, stronger effect = lower value 0.989 | locus YML032C, strain rad52, stronger effect = lower value 1.02 | locus YML120C, strain ndi1, stronger effect = lower value 1 | locus YML124C, strain tub3, stronger effect = lower value 0.994 | locus YMR058W, strain fet3, stronger effect = lower value 1 | locus YMR078C, strain ctf18, stronger effect = lower value 0.98 | locus YMR125W, strain sto1, stronger effect = lower value 1.02 | locus YMR129W, stronger effect = lower value 1 | locus YMR205C, strain PFK2, stronger effect = lower value 1.02 | locus YMR223W, strain ubp8, stronger effect = lower value 0.995 | locus YMR231W, strain pep5, stronger effect = lower value 0.996 | locus YMR263W, strain SAP30, stronger effect = lower value 0.995 | locus YMR307W, strain GAS1, stronger effect = lower value 1.16 | locus YNL067W, strain RPL9B, stronger effect = lower value 0.998 | locus YNL071W, strain lat1, stronger effect = lower value 1 | locus YNL153C, strain GIM3, stronger effect = lower value 0.988 | locus YNL183C, strain NPR1, stronger effect = lower value 0.965 | locus YNL209W, strain ssb2, stronger effect = lower value 1 | locus YNL233W, strain BNI4, stronger effect = lower value 0.993 | locus YNL248C, strain rpa49, stronger effect = lower value 0.914 | locus YNL250W, strain rad50, stronger effect = lower value 0.935 | locus YNL271C, strain bni1, stronger effect = lower value 0.984 | locus YNL298W, strain CLA4, stronger effect = lower value 0.991 | locus YNL307C, strain MCK1, stronger effect = lower value 0.982 | locus YNL322C, strain KRE1 (second series), stronger effect = lower value 1 | locus YNR049C, strain mso1, stronger effect = lower value 1.02 | locus YNR052C, strain pop2, stronger effect = lower value 1.02 | locus YOL006C, strain TOP1, stronger effect = lower value 0.831 | locus YOL012C, strain htz1 0.879 | locus YOL147C, strain pex11, stronger effect = lower value 0.991 | locus YOR001W, strain rrp6, stronger effect = lower value 0.972 | locus YOR061W, strain CKA2, stronger effect = lower value 0.992 | locus YOR069W, strain VPS5, stronger effect = lower value 0.993 | locus YOR070C, strain gyp1, stronger effect = lower value 1 | locus YOR080W, strain dia2, stronger effect = lower value 1 | locus YOR083W, strain WHI5, stronger effect = lower value 1.02 | locus YOR106W, strain vam3, stronger effect = lower value 1.02 | locus YOR136W, strain idh2, stronger effect = lower value 0.972 | locus YOR144C, strain elg1, stronger effect = lower value 0.996 | locus YOR184W, strain ser1, stronger effect = lower value 0.978 | locus YOR231W, strain MKK1, stronger effect = lower value 1.04 | locus YOR265W, strain rbl2, stronger effect = lower value 1 | locus YOR270C, strain vph1, stronger effect = lower value 1.04 | locus YOR290C, strain snf2, stronger effect = lower value 0.994 | locus YOR316C, strain cot1, stronger effect = lower value 0.994 | locus YPL051W, strain arl3, stronger effect = lower value 1 | locus YPL078C, strain atp4, stronger effect = lower value 1.01 | locus YPL106C, strain sse1, stronger effect = lower value 0.966 | locus YPL240C, strain hsp82, stronger effect = lower value 0.992 | locus YPL241C, strain CIN2, stronger effect = lower value 1.01 | locus YPL256C, strain CLN2, stronger effect = lower value 1.04 | locus YPR119W, strain clb2, stronger effect = lower value 0.985 | locus YPR141C, strain kar3, stronger effect = lower value 0.992 | locus YPR163C, strain tif3, stronger effect = lower value 0.986 | locus YPR167C, strain met16, stronger effect = lower value 0.996 | strain wtn01, stronger effect = lower value 0.94

— PubChem BioAssay AID1159580 (chemical genetic matrix, 2015)
